Rows were chosen to be rich in hits. Some 4.6% of all compounds tested hit in one or more screens of this group.
ssDAF-12 act = S. stercoralis DAF-12 activation, primary screen; HEK293 ssDAF-12/GRIP1 lit1-tk-luc reporter, luminescence; % of 3 µM dafachronic acid response; activation, % at 6.8 µM; actives 1% (n = 370,000); AID 652126;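 active means activation above the mean over all tested compounds plus 3 SD, cut at about 0.9% in these data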
DAX1 inh-1 = blocks DAX1 repression of SF-1 activated StAR promoter | actives 1.1% (n = 370,000) | inhibition, % at 6.8 µM | AID 652010 | HEK293T StAR-luciferase reporter, SF-1/DAX-1 repression relief;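 active means inhibition above the mean over all tested compounds plus 3 SD, cut at about 3.6% in these data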;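 further: higher inhibition means more luminescence from relief of DAX-1 repression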
hcDAF-12 act = H. contortus DAF-12 activation, primary screen; HEK293 hcDAF-12 lit1-tk-luc reporter, luminescence; 0% DMSO, 100% Δ7-dafachronic acid; actives 1.4% (n = 370,000); AID 652067; activation, % at 6.8 µM;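 active means activation above the mean of all tested compounds plus 3 SD, cut at about 5.5% in these data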
hgDAF12 agonist = agonists of H. glycines DAF-12 nuclear receptor; activation, % at 6.8 µM; HEK293 GAL4-hgDAF12 UAS-luciferase reporter, agonist luminescence; normalized to butyrate control; AID 687014; actives 1.8% (n = 370,000);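 active means activation above a cutoff set at the mean of all screened compounds plus 3 SD, cut at about 10% in these data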
Wee1 degr inh = human Wee1 degradation inhibition, primary screen; P30291; actives 1.2% (n = 220,000); HeLa Luc-Wee1K328M stability, luciferase luminescence; 100% = proteasome inhibitor MG132 effect; reporter increase, % at 5 µM;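 active means activation above the mean of all tested compounds plus 3 SD, set per screening run, cut at about 8.8% in these data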;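 further: cells exposed to compound for 20 h before luminescence read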
Target sequence (P30291 whole entry K328M): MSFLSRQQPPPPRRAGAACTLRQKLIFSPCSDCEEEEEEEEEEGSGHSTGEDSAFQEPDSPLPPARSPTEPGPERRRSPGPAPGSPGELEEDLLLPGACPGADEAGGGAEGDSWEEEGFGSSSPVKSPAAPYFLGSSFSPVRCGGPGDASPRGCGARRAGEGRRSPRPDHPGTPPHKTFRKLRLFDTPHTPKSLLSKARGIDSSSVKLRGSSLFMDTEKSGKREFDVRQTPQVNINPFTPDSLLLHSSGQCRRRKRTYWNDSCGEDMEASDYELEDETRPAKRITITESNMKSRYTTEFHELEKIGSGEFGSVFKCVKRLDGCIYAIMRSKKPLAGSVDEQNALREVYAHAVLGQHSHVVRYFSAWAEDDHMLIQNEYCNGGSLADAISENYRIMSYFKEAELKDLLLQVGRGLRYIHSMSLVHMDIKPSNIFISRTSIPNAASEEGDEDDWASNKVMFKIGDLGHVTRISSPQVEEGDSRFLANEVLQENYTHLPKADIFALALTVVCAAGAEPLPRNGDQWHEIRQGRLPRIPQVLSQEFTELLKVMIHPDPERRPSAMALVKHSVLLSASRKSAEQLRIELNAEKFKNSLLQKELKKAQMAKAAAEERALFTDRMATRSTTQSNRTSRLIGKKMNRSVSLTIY
DAX1 inh-2 = inhibitors of human orphan nuclear receptor DAX1 (NR0B1); P51843; HEK293 Gal4-DAX1 luciferase reporter, luminescence; inhibition, % at 6.75 µM; actives 0.99% (n = 340,000); AID 504766;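 active means inhibition above the mean over all tested compounds plus 3 SD, cut at about 4.2% in these data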;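 further: inhibition shows as a rise in luminescence from relieved DAX1 repression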
DAX1 inh confirm = confirmation of human DAX1 (NR0B1) inhibitors; actives 87% (n = 2,400); inhibition, % at 6.8 µM; shares compounds with DAX1 inh-1; HEK293T StAR-promoter luciferase reporter, SF-1/DAX-1 repression;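 active means inhibition above the average of every tested compound plus 3 SD, cut at about 3.8% in these data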;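 further: active compounds raise luminescence by relieving repression of the StAR reporter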
SF1 AF2mut Luc = nonselective inhibitor or artifact in SF-1 mutant DAX1 counter-screen | shares compounds with DAX1 inh-1 | HEK293 StAR-luciferase, SF-1 AF2 mutant, luminescence | inhibition, % at 6.8 µM | actives 78% (n = 2,400);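 active means inhibition above the mean of all tested compounds plus 3 SD, cut at about 3% in these data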
Large screens that a line does not name were inactive (follow-up assays come after a bar, where shown).

O=C(N/N=C/C(Br)=C\c1ccccc1)c1n[nH]c2c1CCC2	ssDAF-12 act 1.9, DAX1 inh-1 4.7 | DAX1 inh confirm 21 | SF1 AF2mut Luc inactive
CC1(C)CC=CC(COC(=O)c2ccccc2C(=O)O)C1 (configuration not stated)	none (no result: Wee1 degr inh)
CN1CCSc2ccc(C(=O)NCc3ccccc3)cc21	none (no result: Wee1 degr inh)
CCN(CC)CCCn1c2c(c(SCC(=O)Nc3cccc(C)c3C)nc1=O)CCC2	DAX1 inh-1 7.2 (no result: Wee1 degr inh) | DAX1 inh confirm 7.7 | SF1 AF2mut Luc 6.3
CCOc1ccc(NS(=O)(=O)c2ccc(C(=O)NCC(c3ccc(OC)cc3)N3CCCC3)cc2)cc1 (configuration not stated)	DAX1 inh-1 7.5 (no result: Wee1 degr inh) | DAX1 inh confirm 7.0 | SF1 AF2mut Luc 4.9
CCOC(=O)C1=CCN(S(=O)(=O)c2cccc(Cl)c2)C1c1ccc(Cl)c(Cl)c1 (configuration not stated)	none (no result: Wee1 degr inh, DAX1 inh-2)
O=C(OC12CCCN(C1)/C(=C/c1cccc(Cl)c1)C2)c1ccc(F)cc1 (configuration not stated)	none (no result: Wee1 degr inh, DAX1 inh-2)
O=C(COC(=O)/C=C/c1ccc(Cl)cc1)NC1CCCCCC1	DAX1 inh-1 4.8 (no result: Wee1 degr inh) | DAX1 inh confirm inactive | SF1 AF2mut Luc inactive
CCN(CC)c1ccc(S(=O)(=O)N2CCOCC2)cc1NC(=O)COC(=O)c1cccnc1SC	DAX1 inh-1 5.3 (no result: Wee1 degr inh) | DAX1 inh confirm inactive | SF1 AF2mut Luc inactive
O=C(N/N=C\c1ccoc1)c1ccco1	DAX1 inh-1 6.6 (no result: Wee1 degr inh) | DAX1 inh confirm inactive | SF1 AF2mut Luc inactive
O=C(NN=Cc1ccccc1)NN=Cc1ccccc1	none (no result: Wee1 degr inh)
O=C(Nc1cc2c(oc1=O)CCCC2=O)c1ccccc1	none
Cc1ccc(-c2nc3ccc(C)cn3c2Cc2ccccc2C(F)(F)F)cc1	DAX1 inh-1 5.7, hgDAF12 agonist 12 (no result: Wee1 degr inh, DAX1 inh-2) | DAX1 inh confirm 5.0 | SF1 AF2mut Luc 4.1
COCC(=O)N[C@H]1C=C[C@@H](CC(=O)OC)O[C@@H]1CO	none (no result: Wee1 degr inh, DAX1 inh-2)
Cn1cc(CCNC(=O)c2ccc3nc(Cc4ccccc4F)oc3c2)cn1	DAX1 inh-1 5.0, hgDAF12 agonist 12 (no result: Wee1 degr inh) | DAX1 inh confirm 7.1 | SF1 AF2mut Luc 5.8
Clc1ccc(/C=N/Nc2nc(Cl)nc3ccccc23)cc1	none
Fc1cccc(F)c1CSc1nc2ccccc2[nH]1	DAX1 inh-1 5.1, hgDAF12 agonist 12 | DAX1 inh confirm 16 | SF1 AF2mut Luc 7.8
CCN(CC)CCCn1c2c(c(SCC(=O)Nc3ccc(F)c(F)c3)nc1=O)CCC2	DAX1 inh-1 4.7 (no result: Wee1 degr inh) | DAX1 inh confirm inactive | SF1 AF2mut Luc inactive
COc1ccc(NC(=S)NC(=O)c2ccccc2)cn1	DAX1 inh-1 4.6, hgDAF12 agonist 13 (no result: Wee1 degr inh) | DAX1 inh confirm inactive | SF1 AF2mut Luc 4.3
CC(=O)C1CCC2C3CC=C4N(C)C(=O)CCC4(C)C3CCC12C (configuration not stated)	none (no result: Wee1 degr inh)
CCn1c(SCc2nc3ccccc3s2)nnc1-c1ccccc1	none
CCOC(=O)C1CCCCN1Cc1cn[nH]c1-c1ccc(F)cc1F (configuration not stated)	none
CSCCC(C(=O)NC(C)(C)C)n1c(-c2cccc(NC(C)=O)c2)nc2ccccc21 (configuration not stated)	none (no result: Wee1 degr inh, DAX1 inh-2)
CCN(Cc1cn(Cc2ccccc2)nn1)S(=O)(=O)c1ccc(F)cc1Br	none (no result: Wee1 degr inh, DAX1 inh-2)
COc1cccc(S(=O)(=O)NC2CCN(C#N)C2)c1 (configuration not stated)	none (no result: Wee1 degr inh)
CN(C)c1cccc(C(=O)N/N=C/c2ccccc2F)c1	DAX1 inh-1 8.5, hgDAF12 agonist 12 | DAX1 inh confirm 8.7 | SF1 AF2mut Luc inactive
COc1cc(N/N=C/c2ccccc2O)ncn1	none
Cc1sc2nc(SCC(=O)Nc3ccc(Cl)c(C(=O)O)c3)[nH]c(=O)c2c1C	DAX1 inh-1 6.0, hgDAF12 agonist 17 (no result: Wee1 degr inh) | DAX1 inh confirm 12 | SF1 AF2mut Luc 9.5
C/C(=N/NC(=O)c1ccoc1C)c1cccs1	DAX1 inh-1 7.8 (no result: Wee1 degr inh, DAX1 inh-2) | DAX1 inh confirm 12 | SF1 AF2mut Luc 7.3
C[C@H](CO)N1C[C@H](C)[C@@H](CN(C)S(=O)(=O)c2ccccc2F)Oc2ncc(C#Cc3cccnc3)cc2C1=O	none (no result: Wee1 degr inh)
Cn1cc(Cc2ccc(C(=O)N3CCN(Cc4ccccc4)CC3)cn2)c2ccccc21	none (no result: Wee1 degr inh, DAX1 inh-2)
Nc1c(C(=O)Nc2ccc3c(c2)OCCO3)nnn1Cc1cccc(F)c1	DAX1 inh-1 7.7 (no result: Wee1 degr inh) | DAX1 inh confirm 9.4 | SF1 AF2mut Luc 5.3
CC(=O)Nc1ccc(C(=O)Nc2ccc3c(c2)OCO3)cc1	none
O=C(N/N=C/c1ccoc1)c1ccccc1F	DAX1 inh-1 5.3 (no result: Wee1 degr inh) | DAX1 inh confirm 3.7 | SF1 AF2mut Luc 3.3
COc1ccc(C(CNC(=O)c2cc3c(s2)CCC(C)C3)N2CCCC2)cc1 (configuration not stated)	DAX1 inh-1 5.8 (no result: Wee1 degr inh) | DAX1 inh confirm 5.8 | SF1 AF2mut Luc 3.0
CC1CCCN(CC(=O)Nc2ccc(S(=O)(=O)N3C(C)CCCC3C)cc2)C1 (configuration not stated)	none (no result: Wee1 degr inh)
CCN(CC(=O)Nc1ccccc1C(F)(F)F)C(=O)c1ccc2[nH]c3c(c2c1)CC(C)CC3 (configuration not stated)	none (no result: Wee1 degr inh)
CC(O)C1CCC2C3CCC4CC(O)CCC4(C)C3C(=O)CC12C (configuration not stated)	none (no result: Wee1 degr inh)
O=C(CNC(=O)c1cccs1)c1ccc(F)cc1	DAX1 inh-1 4.7, hgDAF12 agonist 13 | DAX1 inh confirm 16 | SF1 AF2mut Luc 6.9
O=C(NCc1cccs1)c1cc(-c2ccccc2)nc2ccccc12	none
COC(=O)C1=CN(c2ccc(C(C)(C)C)cc2)C(N)=C(C#N)C1c1cccc2ccccc12 (configuration not stated)	DAX1 inh-1 5.2 (no result: Wee1 degr inh, DAX1 inh-2) | DAX1 inh confirm inactive | SF1 AF2mut Luc inactive
O=C(CSc1ccc2ccccc2n1)N/N=C/c1ccccc1O	none (no result: Wee1 degr inh)
COc1ccc(C(CNC(=O)c2cccc(S(=O)(=O)N3CCCC3)c2)N2CCCC2)cc1 (configuration not stated)	DAX1 inh-1 5.6 (no result: Wee1 degr inh) | DAX1 inh confirm inactive | SF1 AF2mut Luc inactive
O=C(c1ccc(Cl)c(Cl)c1)c1cnc(Nc2ccccc2)s1	none
C[C@H]1[C@H](N)CC[C@@]23CCCN2C(=O)CCC[C@@H]13	none (no result: DAX1 inh-1, Wee1 degr inh, DAX1 inh-2)
COc1ccc(Cl)cc1C(=O)NNC(=O)COC(=O)c1cccs1	DAX1 inh-1 6.4 (no result: Wee1 degr inh) | DAX1 inh confirm inactive | SF1 AF2mut Luc inactive
Nn1c(SCc2ccc([N+](=O)[O-])cc2)nnc1-c1n[nH]c2c1CCC2	none (no result: Wee1 degr inh, DAX1 inh-2)
